# Pf Dd2 growth: inhibitors of Plasmodium falciparum Dd2 growth; Potency, µM (top dose mostly 28.9 µM), inactives show at the highest dose activity, negative = inhibition, most hits filed as inhibitors; hit rate 4.3% among 120,000; P. falciparum Dd2 growth, SYBR Green, 72 h; active means well fitted inhibition curve with a large enough effect;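 further: plate controls were DMSO vehicle for no effect and reference drug for full effect; nearly all actives have a fitted effect of over 65% in size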
#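 Infected erythrocytes (Dd2, 0.3% parasitemia, 2.5% hematocrit final) are added to compound in RPMI-1640/Albumax II medium, grown 72 h at 37C in low oxygen, then lysed with saponin/Triton-X containing SYBR Green and read by fluorescence.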
# * = called active by the depositor; i = inactive; [ ] = remark or other dose. The entries come from a sample that favours hits as a whole. Potency means the concentration at half of the fitted maximal effect.
SMILES,Pf Dd2 growth
O=C(NCCc1noc(-c2cccnc2)n1)c1c2c(nc3ccccc13)CCCC2,i
CN1CCCCC12Cc1ccccc1CN(C(=O)CCCC(=O)O)C2 (centres undefined),22%
COc1ccc(-c2cc([C@H]3CN4CC[C@H]3C[C@@H]4CNC(=O)C(C)(C)C)n(C)n2)cc1OC,i
COc1ccc(OC)c(CNCc2c(C(=O)O)n(Cc3ccccc3)c3cc(OC)ccc23)c1,i
c1cc(CN2CC[C@H]3CNC[C@H]32)cc(OCCCCN2CCCCC2)c1,-12%
O=C1NC2(CCCN(Cc3cccnc3)C2)COc2ccccc21 (centres undefined),i
O=[N+]([O-])c1ccccc1CN1C[C@H](O)C[C@H]1c1nc(-c2ccncc2)no1,-28%[44.1 µM]
O=C(CC1(O)C(=O)N(CCc2ccccc2)c2ccc(Br)cc21)c1ccccc1O (centres undefined),10µM*
CCOc1ccccc1NC(=O)N1CCCCCCN(C)C(=O)[C@H]2CCC[C@H]21,11µM*
Cc1cc(NCC(C)n2ccnc2)n2nc(C)c(C)c2n1 (centres undefined),-7%
Cc1nc(C)c(C(=O)N2CCC(N3C(=O)C4(CCCCC4)C3c3ccccc3)CC2)s1 (centres undefined),13µM*
CC(C)c1noc([C@@H]2C[C@H]3C(=O)NCCCCCCN(C(=O)CC4CCCCC4)[C@H]3C2)n1,i
CCOc1ccc(CC(=O)N2CCCN(c3cc(-c4ccccc4)[nH]n3)CC2)cc1OCC,-14%
COc1cccc(C(=O)N2CCC3(CC2)N=C(c2ccc(C)cc2)NO3)c1,i
CC1(COCC2CC2)COc2ccc(C(=O)Nc3cccnc3)cc2N1 (centres undefined),i
CN1CCCCCCN(C(=O)NC2CCCCC2)[C@H]2CCC[C@H]2C1=O,i
COCCN1CCNc2nc(CNCc3cccc(Cl)c3)n(Cc3ccccc3)c2C1=O,i
COCc1cc(C[C@@H]2CC[C@H](O)[C@@H](CNCc3cccc(OC)c3)O2)no1,-3%[44.1 µM]
CCOCC(=O)Nc1ccc2ncnc(N3CCCCC3)c2c1,-9%
CCN(CC)S(=O)(=O)c1ccc2oc(C(=O)N(C)Cc3ccccc3)c(C)c2c1,-22%
Cc1ccncc1C(=O)N1CCCN(C(=O)C2CC2)C(c2ccccc2)CC(=O)NCC1 (centres undefined),6%
O=C(N1CCN(Cc2ccc(Cl)c(Cl)c2)CC1)C12CNCC1CNC2 (centres undefined),i
CCC(C)NC(=O)CSc1nc2n[nH]c(C)c2c(=N)n1-c1ccc(C)c(Cl)c1 (centres undefined),-6%
O=C(N[C@@H]1CN(c2ccncn2)C[C@H]1CO)c1ccc(Cl)cc1,17%
Cc1ccc(C(=O)N2CCC(N3C(=O)C4(CCCC4)C3c3ccccc3)CC2)s1 (centres undefined),-38%
SMILES,Pf Dd2 growth
CC[C@H]1CN2CC[C@H]1C[C@@H]2CNC(=O)Nc1ccc(Br)cc1,-19%[44.1 µM]
CCc1ccc(S(=O)(=O)N2[C@@H]3CC[C@H]2CC(NC(=O)c2ccncc2)C3)cc1 (some centres undefined),-12%
COc1ccc(-c2cnc3n2CC(C(=O)N2CCOCC2)CC3)cc1 (centres undefined),-4%
COCCc1noc(C2CN(C(=O)C3CCOC3)C2)n1 (centres undefined),13%
CC(C)c1ccc(NC(=O)O[C@@H]2CO[C@H]3[C@@H]2OC[C@@H]3NS(=O)(=O)c2cccs2)cc1,2.2µM*
O=C(Nc1ccccc1CCc1ccccn1)C1CCN(c2cnn(Cc3ccccc3)c(=O)c2)C1 (centres undefined),4.5µM*
COc1cccc(CN2C[C@@H](COCC3CC3)[C@H](c3ccncc3)C2)n1,11µM*
O=C(COc1ccccc1)NC[C@H]1O[C@H](Cc2cc(-c3ccccc3)on2)CC[C@@H]1O,i
CN(Cc1cccc(F)c1)Cc1cccn1C,-24%[44.1 µM]
CC(C)c1cc(C(=O)N2CCN(C)[C@@H]3CS(=O)(=O)C[C@@H]32)nc2ncnn12,-3%
CC(C)Cc1nc2nccc(-c3ccccc3)n2n1,-15%
O=C(NC1CCCC1)N[C@@H]1C[C@H](CO)[C@@H](O)[C@H]1O,20%[44.1 µM]
CCc1nc2c(c(-c3ccc(OC)cc3)n1)CCN(Cc1ccsc1)CC2,-27%
CCc1nc2c(c(-c3ccc(Cl)cc3)n1)CN(Cc1cccc3ccccc13)CC2,-1%
O=C(NC1CCCC1)C1c2ccccc2C(=O)N(C2CCCC2)C12CCCCC2 (centres undefined),10µM*
Cc1nc(CCNC(=O)C(C)(C)C)no1,-20%
O=C(NCc1nnc2cc(-c3nc(C4CC4)no3)ccn12)c1ccc(F)c(F)c1,i
Cc1ccccc1Cn1c(CN2CCC(C(=O)NCc3ccc(Cl)cc3)CC2)cc2ccccc21,15%
O=C(CCC1CCCC1)N1CCCC(Cc2nc(C3CCOCC3)no2)C1 (centres undefined),i
COc1ccc(CCC(=O)NCc2ccc3c(c2)CCN3C(=O)c2ccccc2)cc1,6.3µM*
C=C[C@H]1CN2CC[C@H]1C[C@@H]2CNCc1ccc(N(C)C)cc1,i
CC[C@H]1CN2CC[C@H]1C[C@@H]2CN(Cc1ccc(SC)cc1)Cc1ccc(SC)cc1,3.5µM*
CC(=O)Nc1cccc(-c2ccnc(-c3nnc(C)n3CCc3ccccc3)c2)c1,7.9µM*
N#Cc1ccc(C(=O)Nc2ccc3c(N4CCCCC4)ncnc3c2)cc1,8.9µM*
CC(=O)N1CCN(c2ccc(Cl)nn2)C(=O)C1,11%[44.1 µM]
SMILES,Pf Dd2 growth
O=C([C@@H]1Cc2nc[nH]c2CN1Cc1ccc(Cl)cc1)N1CCOCC1,i
Cc1ccccc1CSc1nc2c(sc3ccccc32)c(=O)n1CCCC(=O)NCCCOC(C)C,11µM*
CCOc1ccc2c(c1)c(=O)c(C(=O)c1ccccc1)cn2Cc1ccccc1,-5%
CCc1nncn1C1CCN(C(=O)c2cc(F)ccc2F)CC1,-11%
Cc1ccc(NC(=O)Cn2nc(-c3ccc(F)cc3)c3cnc4ccc(C)cc4c32)cc1,46%
COc1ccccc1NC(=O)NCCCN1CCN(c2ccc(F)cc2)CC1,i
CCc1ccccc1NC(=O)N1CCc2c([nH]c3ccccc23)C1c1ccc(C)cc1 (centres undefined),-20%
O=C(NCc1cnccn1)C1CCCN(c2cnn(Cc3ccccc3)c(=O)c2)C1 (centres undefined),-16%
COc1ccc(CC(=O)Nc2ccc3ncnc(N4CCCC4)c3c2)c(Cl)c1,-7%
COc1cccc(-c2cn3c(n2)sc2cc(C(=O)NC4CCCCC4)ccc23)c1,-12%
CCOc1cccc(CC(=O)N2CCc3c([nH]c4ccccc34)C2c2ccc(Cl)cc2)c1OCC (centres undefined),5µM*
COc1ccc(C2C=C(c3ccccc3)Nc3nc(NC(=O)/C=C/c4ccccc4OC)nn32)cc1 (centres undefined),10µM*
N#Cc1ccc(CN2CC[C@@H]3OCC(=O)N(CCc4cccnc4)[C@H]3CC2)cc1,3%[44.1 µM]
CCCc1ccccc1OCC(=O)c1ccc2c(c1)N(CC(=O)N1CCOCC1)C(=O)CO2,-8%
COCCNC(=O)c1ccc(OC2CCN(S(C)(=O)=O)CC2)c(Cl)c1,-2%
CN1CCC(Cn2ccc3c(N4CCOCC4)nc(-c4cccc5[nH]ccc45)cc32)CC1,-25%[44.1 µM]
